Drawing on PubChem BioAssay (NCI), this text covers growth for 38 molecules.

Structures are written as SMILES. Values joined by “and” are separate entries in the source; they are usually repeats but may differ in a detail not shown here. Identical values can stand only once. About 83,000 compounds went through this panel and 20% of them were active in at least one assay; those are over-represented in the sample as a whole.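 Negative percent growth values reflect cell death: -40 means 40% of the cells present at the start died, and -100 means all died.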 Active and inactive are the calls of the source.

For one test, the system named is SNB-19 CNS. As to the kind of experiment: NCI-60 one-dose screen, 48 h (100 = growth as untreated, 0 = no growth, -100 = all killed). The conditions noted are these: 2.5 µM. As to the method:
Growth inhibition of the SNB-19 human tumor cell line is measured as a screen for anti-cancer activity. Cells are grown in 96 well plates and exposed to the test compound for 48 hours. Compounds are tested at a single concentration, which is 10^-5 M for most compounds. The reported endpoint is percent growth (GI% or GIPRCNT), where numbers from 0 - 100% represent growth inhibition, and numbers from -100% - 0 represent cell death. For example, a value of 40 represents 60% growth inhibition. A value of 0 means no net growth occurred over the course of the experiment. A value of -40 indicates 40% of cells at the beginning of the experiment died by the end of the experiment. A value of -100 means all cells are dead at the end of the experiment.
NCI-60 Human Tumor Cell Lines Screen was performed using the standard one-dose NCI protocol, which is described in more detail at https://dtp.cancer.gov/discovery_development/nci-60/default.htm.
Compounds with GIPRCNT values below 10 were considered active. Activity score was based on GIPRCNT using the following formula: […]
Score is 0 for GIPRCNT values of 100 or above, 50 for GIPRCNT values of 0, and 100 for GIPRCNT values of -100.
Turning to `COc1cc(NS(C)(=O)=O)ccc1Nc1c2ccccc2nc2ccccc12`, the growth is 14.5% (inactive).

The same test, now with this note: 10 µM.
On to `CN(C)C(=O)c1ccc(SC(=S)NCc2ccccc2)cc1`, for which the growth was 109% (inactive).

For the molecule `COc1ccc(-c2cscc2N)cc1`, the growth is 82.9% (inactive).

Regarding `COc1cc(NS(C)(=O)=O)ccc1Nc1c2ccccc2nc2ccccc12`, the growth is -26% (active) and 28.9% (inactive) and 35.6% (inactive).

Staying with this test, now noted: 10 µM unless noted.
Regarding `O=C(/C=C/C=C/c1ccccc1)c1ccco1`, the growth was 92.5% (inactive).

For `Cc1ccc2c(ccc3c[n+]4c5ccccc5ccc4n32)c1`, the growth is 2.91% (active).

`Oc1c(Cl)cc(Cl)c2cccnc12`: the growth was 57.4% (inactive) and 38.9% (inactive).

As to `COc1ccc(N=N/N=c2\sc3cc(OC)ccc3n2C)cc1`, the growth was 98% (inactive).

As to `Cc1cc2nc(CS)[nH]c2cc1C`, the growth is 93.3% (inactive).

Regarding `O=C(/C=C/c1cccc(Cl)c1)c1ccccc1`, the growth was 89.3% (inactive) and 76.4% (inactive).

As to `NC(=S)N/N=C/c1ccc(Cl)s1`, the growth was 101% (inactive).

On to `CCC1OC(OC)C=CC1=O` (stereo unspecified), for which the growth is 91.5% (inactive).

Turning to `Oc1c(Cl)c2ccccc2c2ccccc12`, the growth was 99.1% (inactive).

In the case of `Oc1c(Br)cc(Cl)cc1C(c1cc(Cl)cc(Br)c1O)C(Cl)(Cl)Cl`, the growth was 24.7% (inactive).

On to `CC(=Nc1ccc(N(C)C)cc1)c1ccccc1`, for which the growth was 45% (inactive).

In the case of `O=C1c2cccnc2-c2nccc3c2c1nc1cc(Br)ccc13`, the growth was -49.7% (active) and -79% (active).

For `CNc1ccc(N)cc1`, the growth was 104% (inactive).

For `O=Nc1ccccc1N=O`, the growth was 88.6% (inactive).

On to `NC(=S)N/N=C\c1nccc2c(C(F)(F)C(F)(F)C(F)(F)F)cccc12`, for which the growth was 21.8% (inactive).

As for `CN1c2ccccc2C(C)(C)C12C=Cc1cc(O)ccc1O2` (stereo unspecified), the growth is 61.1% (inactive).

Regarding `CC1OC2CC(=O)OC2C2=C1C(=O)c1c(O)cccc1C2=O` (stereo unspecified), the growth is 15.9% (inactive).

In the case of `CCOc1ccc(-c2nc3ccc(-c4nc5ccc(N6CCN(C)CC6)cc5[nH]4)cc3[nH]2)cc1`, the growth was -96.2% (active).

Take `C=CCOc1ccc(N=NC(C#N)C#N)cc1`: the growth was 94% (inactive).

In the case of `C/C=C1\SC(=S)NC1=O`, the growth is 102% (inactive).

On to `CCC(=O)Sc1ccccc1C(=O)Nc1ccc(Cl)cc1`, for which the growth was 76.1% (inactive).

Turning to `CN(C)c1ccc(/C=N/N=C(\C#N)[S][Sn]([Cl])([c]2ccccc2)[c]2ccccc2)cc1`, the growth was 89.6% (inactive).

Consider `CCC(CC)COC(=O)c1ccc(O)c(O)c1`, for which the growth is 74.6% (inactive).

With `Cn1c2ccccc2c2nnc(N/N=C/c3ccccn3)nc21`, the growth is 26.1% (inactive).

With `CCCCCCCCCCCCCCCC[N+](C)(CCO)Cc1cnc[nH]1` (stereo unspecified), the growth is -98.8% (active).

As for `O=C1C=CC(=O)N1C1c2ccccc2-c2ccccc21`, the growth was 105% (inactive).

With `COC(=O)c1nc(=S)[nH]c(C(=O)OC)c1C(=O)c1ccc2ccccc2c1`, the growth was 94.7% (inactive).

For the molecule `Cn1c2c(c3ccccc31)CCN1C[C@@H]3CCCC[C@H]3C[C@@H]21`, the growth was 18.3% (inactive).

For the molecule `C=C(Cl)C(=NC(C)(C)C)Nc1ccccc1C`, the growth is 95.3% (inactive).

Consider `CC1(C)CC([P+](c2ccccc2)(c2ccccc2)c2ccccc2)=NN1`, for which the growth was 44.5% (inactive).

Consider `Oc1ccc(/C=N/NC(=S)Nc2ccccc2)nc1`, for which the growth is 42% (inactive).

Take `N#CC1C(=O)SC2c3ccccc3C(=O)c3ccccc3C12` (stereo unspecified): the growth was 99.4% (inactive).

For `O=C1c2ccccc2C(=O)N1c1ccccc1`, the growth was 105% (inactive).

`N#CSCc1ccc(CSC#N)c(Cl)c1`: the growth is 84% (inactive).

Turning to `CC1SC(=S)N(c2ccc(Cl)cc2)C1=O` (stereo unspecified), the growth is 99.9% (inactive) and 104% (inactive).

The test is the same for the next values; noted with them: 100 µM.
`CN(C)C(=O)c1ccc(SC(=S)NCc2ccccc2)cc1`: the growth was -0.973% (active).

For the molecule `COc1ccc(-c2cscc2N)cc1`, the growth is 57.6% (inactive).
